Six compounds from PubChem BioAssay (NCATS) can be followed below.

Structures are written as SMILES. Records with an inconclusive call do not appear. Calls of active or inactive are those of the source. Calls follow the shape of the dose curve; as a rule, active = well fitted curve in the direction sought with a large enough effect; inconclusive = small, poorly fitted or top-dose-only effect, or another doubt; inactive = no such curve, though single readings can be large; an effect the other way counts as inactive or inconclusive.

Test [1] in a line: qHTS of pediatric cancer cell lines to identify multiple opportunities for drug repurposing: Primary screen for BT-12 cells (AID 1347101). Also: nearly all actives have a fitted effect of over 25% in size. The method in brief:
(§1)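 Cells (500-1,000/well) rested 5 h, then received compounds for 48 h; metabolically active cells were measured by CellTiter-Glo luminescence. Final concentrations spanned up to 46 µM (MIPE, 11-point) or 0.59 nM-46 µM (NPC, 8-point) in primary screens, 11-point in follow-ups.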
(Quantitative high-throughput screening tests each substance at several concentrations.)

The nature of test [2]: qHTS of pediatric cancer cell lines to identify multiple opportunities for drug repurposing: Primary screen for Rh18 cells (AID 1347102). Also: nearly all actives have a fitted effect of over 65% in size. The method in brief:
as §1

Test [3] in a line: qHTS of pediatric cancer cell lines to identify multiple opportunities for drug repurposing: Primary screen for RD cells (AID 1347104). Also: nearly all actives have a fitted effect of over 55% in size. The method in brief: (§2)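 Phenotypic viability qHTS, 48 h compound exposure, CellTiter-Glo luminescence read-out; multi-concentration dosing so that potency and efficacy derive directly from the primary screen's curves.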
A short description of test [4]: qHTS of pediatric cancer cell lines to identify multiple opportunities for drug repurposing: Primary screen for control Hh wild type fibroblast cells (AID 1347106). Also: nearly all actives have a fitted effect of over 55% in size.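 As to activity change, negative = cytotoxic: a drop in luminescence marks cytotoxicity and a rise apparent proliferation.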 The method in brief:
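Viability after 48 h compound treatment at 37C, 500-1,000 cells/well, read as ATP luminescence with CellTiter-Glo. Primary screens used 11-point (MIPE, 0.78 nM-46 µM) or 8-point (NPC, 0.59 nM-46 µM) final concentrations; follow-up screens used 11-point dilutions.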

The nature of test [5]: qHTS of pediatric cancer cell lines to identify multiple opportunities for drug repurposing: Primary screen for Rh30 cells (AID 1347107). Also: nearly all actives have a fitted effect of over 75% in size. The method in brief: as §1
Test [6] is described as follows: qHTS of pediatric cancer cell lines to identify multiple opportunities for drug repurposing: Confirmatory screen for NB1643 cells (AID 1347109). Also: nearly all actives have a fitted effect of over 45% in size. The method in brief: as §1
Test [7] is described as follows: qHTS of pediatric cancer cell lines to identify multiple opportunities for drug repurposing: Confirmatory screen for SK-N-MC cells (AID 1347111).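 Also: cells exposed to compound for 48 h before the readout; nearly all actives have a fitted effect of over 70% in size.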 The method in brief:
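Seed 500-1,000 cells/well; rest 5 h at 37 degrees C. Pin-transfer compounds, 11-point titration. Incubate 48 h. Add CellTiter-Glo, 15 min RT, read luminescence.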

Test [8] is described as follows: qHTS of pediatric cancer cell lines to identify multiple opportunities for drug repurposing: Confirmatory screen for BT-12 cells (AID 1347112). Also: nearly all actives have a fitted effect of over 55% in size. The method in brief: as §1
The nature of test [9]: qHTS of pediatric cancer cell lines to identify multiple opportunities for drug repurposing: Confirmatory screen for LAN-5 cells (AID 1347113). Also: nearly all actives have a fitted effect of over 65% in size. The method in brief:
as §1

A short description of test [10]: qHTS of pediatric cancer cell lines to identify multiple opportunities for drug repurposing: Confirmatory screen for NB-EBc1 cells (AID 1347115).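 Also: cells exposed to compound for 48 h before the viability read; nearly all actives have a fitted effect of over 45% in size.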 The method in brief:
as §1

The nature of test [11]: qHTS of pediatric cancer cell lines to identify multiple opportunities for drug repurposing: Confirmatory screen for BT-37 cells (AID 1347117). Also: nearly all actives have a fitted effect of over 55% in size. To be noted: BT-37 pediatric cancer cells, viability; activity change, negative = cytotoxic: at 45.9 µM (top of the series). The method in brief: as §1
Test [12] is described as follows: qHTS of pediatric cancer cell lines to identify multiple opportunities for drug repurposing: Confirmatory screen for MG 63 (6-TG R) cells (AID 1347119). Also: nearly all actives have a fitted effect of over 55% in size. The method in brief:
as §1

A short description of test [13]: qHTS of pediatric cancer cell lines to identify multiple opportunities for drug repurposing: Primary screen for MG 63 (6-TG R) cells (AID 1347105). Also: nearly all actives have a fitted effect of over 50% in size. The method in brief: as §2
A short description of test [14]: qHTS of pediatric cancer cell lines to identify multiple opportunities for drug repurposing: Primary screen for Rh41 cells (AID 1347108). Also: nearly all actives have a fitted effect of over 70% in size. The method in brief:
as §2

A short description of test [15]: qHTS of pediatric cancer cell lines to identify multiple opportunities for drug repurposing: Primary screen for OHS-50 cells (AID 1347103). Also: nearly all actives have a fitted effect of over 40% in size. The method in brief:
as §1

Test [16] in a line: qHTS of pediatric cancer cell lines to identify multiple opportunities for drug repurposing: Confirmatory screen for A673 cells (AID 1347110).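 Also: cells exposed to compound for 48 h before the viability read; nearly all actives have a fitted effect of over 65% in size.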 The method in brief:
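Cells plated at 500-1,000/well were treated five hours later with multi-point dilutions up to 46 µM final. After two days, CellTiter-Glo was added and luminescence read.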

The nature of test [17]: qHTS of pediatric cancer cell lines to identify multiple opportunities for drug repurposing: Confirmatory screen for DAOY cells (AID 1347114). Also: nearly all actives have a fitted effect of over 65% in size. The method in brief: (§3)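 Viability measured as metabolically active cells via CellTiter-Glo luminescence following 48 hours of compound exposure, 11-point dilutions in confirmatory testing. 500-1,000 cells/well plated 5 hours before dosing; controls were DMSO and 2.3 µM bortezomib.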

A short description of test [18]: qHTS of pediatric cancer cell lines to identify multiple opportunities for drug repurposing: Confirmatory screen for SJ-GBM2 cells (AID 1347116). Also: nearly all actives have a fitted effect of over 60% in size. The method in brief:
as §3

Test [19] is described as follows: qHTS of pediatric cancer cell lines to identify multiple opportunities for drug repurposing: Confirmatory screen for TC32 cells (AID 1347118). The method in brief: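 qHTS, TC32, 48 h drug treatment, CellTiter-Glo luminescence as a proxy for metabolically active cells; primary top concentration 46 µM (MIPE 11-pt, NPC 8-pt); confirmatory 11-pt.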
A short description of test [20]: qHTS of pediatric cancer cell lines to identify multiple opportunities for drug repurposing: Confirmatory screen for control Hh wild type fibroblast cells (AID 1347121). Also: nearly all actives have a fitted effect of over 70% in size. The method in brief:
as §1
Potency is read from the fitted curve at half-maximal effect.

Take `COc1cccc2c1C(=O)c1c(O)c3c(c(O)c1C2=O)C[C@@](O)(C(=O)CO)C[C@@H]3O[C@H]1C[C@H](N)[C@H](OC2CCCCO2)[C@H](C)O1` (some centres not stated): the Potency in test [1] was 2430 nM (active); in test [3], 13200 nM (active); in [6], 1650 nM (active); in test [7], 737 nM (active); in test [8], 10400 nM (active); in test [9], 1170 nM (active). For the same compound, the Potency in [10] is 1650 nM (active); in [11] it was 928 nM (active); in test [12], 1470 nM (active). Besides, the Potency result in test [2], in [4] and in test [5] was “inactive” throughout.

Turning to `NC(=NCCCCCCN=C(N)N=C(N)Nc1ccc(Cl)cc1)N=C(N)Nc1ccc(Cl)cc1`, the Potency is 13700 nM (active) in test [1]; 20900 nM (active) in test [2]; 11800 nM (active) in test [3]; 14800 nM (active) in test [13]; 8330 nM (active) in test [4]; 4690 nM (active) in test [5]. In addition, the Potency in test [14] is 7430 nM (active).

Take `CCN(CC)Cc1ccc2cc(COC(=O)Nc3ccc(C(=O)NO)cc3)ccc2c1`: the Potency in [1] was 3060 nM (active); in [15], 863 nM (active); in test [3] it was 2350 nM (active); in test [13], 4690 nM (active); in test [4], 14800 nM (active); in [5], 4690 nM (active). Further, the Potency in test [14] was 935 nM (active). Further, the Potency entry in test [6], in test [16], in test [7], in test [8], in test [9] and in test [17] was “inactive” in each case. For the same compound, the Potency result in test [18], in test [11], in test [19] and in [12] was “inactive” each time.

Turning to `CC(C)C[C@H](NC(=O)CNC(=O)c1cc(Cl)ccc1Cl)B1OC(=O)CC(CC(=O)O)(C(=O)O)O1` (some centres not stated), the Potency in test [1] was 217 nM (active); in test [15] it was 193 nM (active); in test [3] it was 332 nM (active); in test [13], 148 nM (active); in test [4] it was 1050 nM (active); in test [5] it was 1480 nM (active). In addition, the Potency in test [14] is 296 nM (active); in test [6] it was 261 nM (active); in test [8] it was 414 nM (active); in [9] it was 233 nM (active); in test [17], 165 nM (active); in [18] it was 147 nM (active). Also, the Potency is 522 nM (active) in [11], 465 nM (active) in test [19] and 16500 nM (active) in [20].

Consider `CC(C)C[C@H](NC(=O)[C@@H](NC(=O)c1cccc(-c2ccccc2)n1)[C@@H](C)O)B(O)O`, for which the Potency is 68.5 nM (active) in [1]; 432 nM (active) in [15]; 118 nM (active) in test [3]; 29.6 nM (active) in test [13]; 209 nM (active) in test [4]; 372 nM (active) in [5]. For the same compound, the Potency in test [14] was 93.5 nM (active); in test [6], 82.7 nM (active); in [16], 73.7 nM (active); in [7] it was 14.7 nM (active); in test [8], 82.7 nM (active); in test [9], 36.9 nM (active). In addition, the Potency was 36.9 nM (active) in [17]; 46.5 nM (active) in test [18]; 73.7 nM (active) in [11]; 58.5 nM (active) in test [19]; 16.5 nM (active) in test [12]; 20800 nM (active) in test [20].

On to `CC(=O)O[C@]1(C(C)=O)CC[C@H]2[C@@H]3C=C(C)C4=CC(=O)CC[C@]4(C)[C@@H]3CC[C@@]21C`, for which the Potency in test [1] was 15300 nM (active); in [2], 13200 nM (active). Further, the Potency result in test [5] is “inactive”.
